# PubChem BioAssay (NCATS)
# Records with an inconclusive call do not appear. A number with no mark means an inactive call. Calls come from the whole dose curve; as a rule, active = well fitted inhibition curve with a large enough effect; inconclusive = small, poorly fitted or top-dose-only effect; inactive = no such curve, though single readings can be large or run the other way.
# Target: Rap guanine nucleotide exchange factor 3 (Homo sapiens) (UniProt O95398)
# Assay: Counterscreen qHTS for antagonist of cAMP-regulated guanine nucleotide exchange factor 3 (EPAC1) (AID 1645888); note: % of control where 0% means no effect
# Conditions: Rap1B-BODIPY-GDP nucleotide exchange, fluorescence; series mostly up to 154 µM; activity change, negative = inhibition: at the top concentration
# Text: Assay Provider (PI): Xiaodong Cheng Ph.D. The University of Texas Medical Branch, […], TX MLPCN Grant: NS066510 In multi-cellular eukaryotic organisms, the effects of cAMP are transduced by two ubiquitously-expressed intracellular cAMP receptors, the classic protein kinase A/cAMP-dependent protein kinase (PKA/cAPK) and the more recently discovered exchange protein directly activated by cAMP/cAMP-regulated guanine nucleotide exchange factor (EPAC/cAMP-GEF). Both PKA and EPAC are ubiquitously expressed in all tissues, and an increase in intracellular cAMP levels will lead to the activation of both PKA and EPAC. Therefore, careful dissections of the individual role and relative contribution of EPAC and PKA within the overall cAMP signaling in various model systems are critical for further elucidating the mechanism of cAMP signaling. To date no EPAC-specific antagonists and agonist, as well as isoform-specific agonists have been reported, and developing EPAC-specific pharmacological probes to determine the physiological functions that EPAC play in the overall cAMP-mediated signaling remains a major challenge within the research field. Furthermore, identified regulators of EPAC may lead to new mechanism-based therapeutic strategies specifically targeting the EPAC / cAMP-signaling components as EPAC has been implicated to play important roles in major human pathological conditions such as diabetes, heart disease, and cancer. This qHTS will be used to screen the Molecular Libraries Small Molecule Repository (MLSMR) as a concentration-titration series using the NCGC unique quantitative screening (qHTS) platform to find activators for EPAC1. In addition, this assay will also be used as a counterscreen for the EPAC2 qHTS. This fluorescent based assay is developed and validated for EPAC1 that measures exchange using EPAC effector Rap1 complex with BODIPY-GDP, a GDP analog with a tethered fluorophores. Activators are identified by monitoring the change in fluorescence signal as the exchanged free BODIPY-GDP has a reduced fluorescence compared to Rap1-bound BODIPY-GDP. Increase in signal (activation) is the desired outcome for the EPAC1 agonist while no activity in this assay is desired for the EPAC2 agonist counterscreen. Reference: [1] de Rooij, J., Zwartkruis, F. J., Verheijen, M. H., Cool, R. H., Nijman, S. M., Wittinghofer, A., and Bos, J.L. (1998) Nature 396, 474-477. Kawasaki, H., Springett, G. M., Mochizuki, N., Toki, S., Nakaya, M., Matsuda, M., Housman, D. E., and Graybiel, A. M. (1998) Science 282, 2275-2279.
# EPAC1 Counterscreen PROTOCOL TABLE SEQUENCE No. (e.g., 1, 2, 3, etc.); […] (e.g., Cells, Incubation, Reagent, etc.); VALUE and DESCRIPTION. 1. Reagent. 3 uL. [1x] 250 nM Rap1B-BODIPY-GDP, and 50 uM GDP. 2a. Compound. 23 nL. Control 6,572 uM cAMP (working concentration). 2b, 2c. Compound. 23 nL. Control activator and inhibitor; 234 - 30,000 uM cAMP and 16.4 - 10,000 uM. 2d. Compound. 46 nL. MLSMR follow-up library; 0.64 - 10,000 uM. 3. Time. 15 sec, 1000rpm. Centrifuge. 4. Time. 5 min. Incubation at room temperature. 5. Detector. Fluorescence. (Read 1), Ex/Em = 480 nm / 540 nm. 6. Time. 30 min. Incubation at room temperature. 7. Detector. Fluorescence. (Read 2), Ex/Em = 480 nm/ 540 nm. 8. Reagent. 1uL. Dispense either [4x] 10 uM cAMP or buffer. 9. Time. 15 sec, 1000 rpm. Centrifuge. 10. Time. 5 min. Incubation at room temperature. 11. Detector. Fluorescence. (Read 3), Ex/Em = 480 nm / 540 nm. 12. Time. 30 min. Incubation at room temperature. 13. Detector. Fluorescence. (Read 4), Ex/Em = 480 nm / 540 nm. NOTES (numbers refer to Sequence numbers above; values are from representative experiments) 1. Medium-binding black solid-bottom Greiner plates (789176-F). Dispense 3 uL of [1x] 250 nM Rap1B-BODIPY-GDP, and 50 uM GDP into columns 1 to 48. 2a. Control compound cAMP (6,572 uM, column 3, rows 1 to 32) single pin-transferred for a [final] of 50 uM. 2b. […]
# Chain of Rap guanine nucleotide exchange factor 3 (Homo sapiens) (O95398 whole entry, looked up): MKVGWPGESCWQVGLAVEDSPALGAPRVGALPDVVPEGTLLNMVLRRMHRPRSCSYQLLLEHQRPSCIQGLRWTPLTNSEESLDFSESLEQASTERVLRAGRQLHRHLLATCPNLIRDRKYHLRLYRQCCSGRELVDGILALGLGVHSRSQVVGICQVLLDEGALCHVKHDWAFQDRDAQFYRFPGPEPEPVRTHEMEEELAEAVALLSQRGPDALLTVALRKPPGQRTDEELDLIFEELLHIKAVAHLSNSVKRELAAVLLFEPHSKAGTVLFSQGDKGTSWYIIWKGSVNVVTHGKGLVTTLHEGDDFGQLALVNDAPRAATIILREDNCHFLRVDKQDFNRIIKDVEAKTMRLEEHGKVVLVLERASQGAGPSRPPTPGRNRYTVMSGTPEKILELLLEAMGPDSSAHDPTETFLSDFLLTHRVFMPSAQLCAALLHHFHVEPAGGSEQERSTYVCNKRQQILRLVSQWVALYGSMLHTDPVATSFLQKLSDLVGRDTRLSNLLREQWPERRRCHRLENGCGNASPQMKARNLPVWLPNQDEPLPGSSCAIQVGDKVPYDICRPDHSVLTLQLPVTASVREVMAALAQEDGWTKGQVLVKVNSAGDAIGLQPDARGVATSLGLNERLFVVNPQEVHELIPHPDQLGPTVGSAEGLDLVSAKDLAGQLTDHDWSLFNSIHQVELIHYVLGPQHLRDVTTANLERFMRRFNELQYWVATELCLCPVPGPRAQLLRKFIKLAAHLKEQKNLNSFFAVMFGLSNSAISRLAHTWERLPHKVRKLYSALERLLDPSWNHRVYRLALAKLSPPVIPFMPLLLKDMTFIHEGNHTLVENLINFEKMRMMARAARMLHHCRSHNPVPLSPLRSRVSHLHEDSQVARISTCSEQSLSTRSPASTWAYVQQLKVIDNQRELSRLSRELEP
row,Compound,"activity change, negative = inhibition"
1,CC1=NCCN1S(=O)(=O)c1c(C(C)C)cc(C(C)C)cc1C(C)C,-0.295%
2,COc1cccc(-c2nc(N3CCN(c4ccccc4)CC3)c3ccccc3n2)c1O,38%
3,COc1ccc(CCn2c(=N)c(C(=O)NC3CCCCC3)cc3c(=O)n4ccccc4nc32)cc1,13.9%
4,CCn1c(O)c(/C=N/NC(=O)c2ccncc2)c(=O)n(CC)c1=S,70.6%
5,COC(=O)c1cn(S(=O)(=O)c2ccccc2)c2ccccc12,-8.12%
6,CN1OC[C@@H]2CN(Cc3ccc(Cl)cc3)[C@H](c3ccc(-n4ccnc4)cc3)C[C@@H]21,1.17% [at 30.8 µM]
7,O=S(=O)(Nc1cc(Sc2ncn[nH]2)c(O)c2ccccc12)c1ccccc1,3.32% [at 30.8 µM]
8,COc1ccccc1N1CSC2=C(C#N)C(c3ccc(SC)cc3)CC(=O)N2C1 (stereo not given),-2.77% [at 30.8 µM]
9,Cc1oc2ccc(O)c(CN3CCCCC3)c2c1C(=O)Nc1cccc(C(F)(F)F)c1,20%
10,CCOc1cc(/C=C(/C#N)c2ccc(Cl)cc2)cc(Cl)c1OCC(=O)O,-8.72% [at 30.8 µM]
11,CCCCCN(C(=O)CCC(=O)OCC(=O)N1CCC(C)CC1)c1c(N)n(CCCC)c(=O)[nH]c1=O,7.74%
12,O=C(Nc1c(-c2ccc3c(c2)OCO3)[nH][nH]c1=O)c1ccccc1,-22.2%
13,Cc1ccc(C)c(S(=O)(=O)N2CCN(C(=O)CCNC(=O)c3ccc(Br)cc3)CC2)c1,-9.4%
14,CC(C)Cn1nc(NS(=O)(=O)c2cccc3nonc23)c2cc3ccccc3nc21,7.42%
15,COC(=O)c1ccc(OCC2c3cc(OC)c(OC)cc3CCN2C(=O)c2ccc(OC)cc2)cc1 (stereo not given),7.89%
16,Cc1[nH][nH]c(=O)c1C(c1ccc(-c2ccc(Cl)c(C(=O)O)c2)o1)c1c(C)[nH][nH]c1=O,34.9% [at 30.8 µM]
17,O=C1c2cccc3cc([N+](=O)[O-])cc(c23)C(=O)N1/N=C/c1ccc(O)cc1O,3.23%
18,O=C(O)c1cc(NN=C2c3ccccc3-c3ccccc32)ccc1Cl,5.77%
19,COc1ccc2ccc(C(C)(C(C)=O)C(=O)OC(C)C)cc2c1 (stereo not given),-29.5% [at 30.8 µM]
20,Cn1cc(C(=O)C(=O)N2CCCCC2)c2ccccc21,-5.66%

row,Compound,"activity change, negative = inhibition"
1,COn1c2c(c3c4nonc4ccc31)CCCC2,27.8%
2,CCCCN1CC(c2nc3ccccc3n2CCCCOc2cc(C)cc(C)c2)CC1=O (stereo not given),13.3%
3,Cc1ccc(C)c(CSc2nnc(C)n3c2cc2sccc23)c1,9.24%
4,O=S(=O)(c1ccc(Br)c2ccccc12)N1CCCC1,9.53%
5,CCOC(=O)c1cc(-c2nnc(SCC(=O)Nc3ccc(F)cc3)o2)c(C)nc1C,-1.87%
6,COc1cccc(/C=C2/NC(=O)N(CC(=O)Nc3ccc(C)cc3)C2=O)c1OCc1cccc(C(=O)O)c1,5.77%
7,O=C(O)CCn1cc(C2CC(c3ccccc3)=NN2c2ccccc2)c(-c2ccccc2)n1 (stereo not given),1.5%
8,Cc1cc(C)c(S(=O)(=O)N2CCCC2)c(C)c1,15.2%
9,CCCc1nc(SC2CCCC2)c2c(=O)n(C)c(=O)n(C)c2n1,15.8%
10,Cc1cccc(C)c1Nc1c(-c2ccc(Cl)s2)nc2ncccn12,-6.74%
11,Cc1ccc(C(C[N+](=O)[O-])c2c(-c3ccccc3O)[nH][nH]c2=O)cc1 (stereo not given),-0.345% [at 30.8 µM]
12,COc1ccc(O)c(C(=O)c2cc(SCC(=O)O)c3nc4sc5c(c4c(=O)n3c2)CCCC5)c1,-8.94%
13,Nc1cccc2c(O)cc(S(=O)(=O)O)cc12,191%
14,O=C(COc1ccc(Cl)cc1)NC1=NN(c2ccccc2)C(=O)C1,6.09%
15,Cn1cccc1/C=C1\SC(=S)N(NC(=O)c2cccc(Cl)c2)C1=O,19.2%
16,COc1cc(C2CC(=O)Oc3cc(C)c(Br)c(C)c32)cc(OC)c1OC (stereo not given),-6.95% [at 30.8 µM]
17,Cn1c(C(O)c2ccc(Br)cc2)nc(Cl)c1Cl (stereo not given),-0.272% [at 30.8 µM]
18,CCCCN1C(=O)C(NC(=O)c2ccc(C(C)(C)C)cc2)(C(F)(F)F)C(C(=O)OC)=C1C (stereo not given),-20.7%
19,Cc1ccc(-c2nc(S(=O)(=O)c3ccc(C)cc3)c(N3CCOCC3)o2)cc1,4.36%
20,CCC1SC2=NC(C)=C(C(=O)OC)C(c3cccs3)N2C1=O (stereo not given),-9.77% [at 30.8 µM]
